This is an account of results in PMC7819943, “Rice protein-binding microarrays: a tool to detect cis-acting elements near promoter regions in rice”.

Over roughly 35,000 sequences, “fluorescence intensity (a.u.)” has its median near 10,000; the highest 2% begin near 52,000. For the sample, the highest values were picked, then their nearest neighbours and some sequences at random.

For the test, the target named is T1, OsWOX13 (Oryza sativa, UniProt Q5QMM3 1-267).
T1 sequence: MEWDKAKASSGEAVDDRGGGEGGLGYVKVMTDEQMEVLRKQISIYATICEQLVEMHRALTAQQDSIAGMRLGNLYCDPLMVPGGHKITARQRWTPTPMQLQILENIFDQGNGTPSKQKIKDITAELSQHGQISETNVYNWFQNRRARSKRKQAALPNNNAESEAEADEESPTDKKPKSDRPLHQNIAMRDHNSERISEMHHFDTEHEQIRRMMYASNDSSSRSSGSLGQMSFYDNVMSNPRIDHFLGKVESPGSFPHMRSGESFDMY
Kind of test: protein-binding microarray (RPBM); PBS, 2% BSA, 51.3 ng/ul salmon testes DNA, 50 uM zinc acetate, 200 nM TF, 25 C, 1 h; high values mean tight binding. Particulars: protein: recombinant; tags: N-terminal polyhistidine and DsRed monomer fusion (pET32a); label: CyDye5-dUTP incorporated in the synthesized complementary strand; 3' TTTTT single-stranded linker to array surface; dsDNA, one strand shown. In a few lines:
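The binding signal for each feature is its fluorescence intensity in arbitrary units. An Axon 4000B scanner was used to read a custom Agilent array that had been made double-stranded with Cy5-dUTP primer extension, blocked with 2% BSA, incubated at 25 °C for 1 h with 200 nM protein in PBS, 2% BSA, salmon testes DNA and 50 µM zinc acetate, and washed. The protein was an N-terminal polyhistidine–DsRed transcription factor fusion from E. coli BL21-CodonPlus, purified on Ni–NTA.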
Regarding “CGTCTACCGTGATTGTTTCGATACAATTGTGTGCAAGTTACGGAGTCACCTAGTGCAG”, the binding signal is 21200 fluorescence intensity (a.u.).

Take “AGGGTGATTGACAGGTGGGTCCATCCCCTCACATGCCAGGCGGAGTCACCTAGTGCAG”: the binding signal was 64800 fluorescence intensity (a.u.).

Turning to “TAAAATTGCATGTGATCATTTTGTAAGCTAAACTTTTATTCGGAGTCACCTAGTGCAG”, the binding signal was 11600 fluorescence intensity (a.u.).

On to “TTCGAAAATTACCTGTAACCTTCCATCCATCACACACACACGGAGTCACCTAGTGCAG”, for which the binding signal was 3500 fluorescence intensity (a.u.). The value for “AAAAGCACATGATTATATCTCATTTTATGGTCTTAGAGCACGGAGTCACCTAGTGCAG” was 3350 fluorescence intensity (a.u.); that for “ATACTGTCATCAATTGATTACTCTGACCGTCGATCACACACGGAGTCACCTAGTGCAG” was 34100 fluorescence intensity (a.u.).

As for “TCTAAATTAATCTTTAGTTCTTGACCGCAAAATATGAAGCCGGAGTCACCTAGTGCAG”, the binding signal was 14800 fluorescence intensity (a.u.).

For the sequence “CTCGCCATCTTCGCCGTCCTTGCTTTCTTATATAAATTTTCGGAGTCACCTAGTGCAG”, the binding signal is 4080 fluorescence intensity (a.u.). The value for “GATTTAAATTAGATGGAAGGTTGAGAATTAAGCTGATCCTCGGAGTCACCTAGTGCAG” was 13600 fluorescence intensity (a.u.); that for “TAAGTATCCTTGATTGATTGCCTGATCGATCAGCTGCTAGCGGAGTCACCTAGTGCAG” was 55000 fluorescence intensity (a.u.). The value for “CACCTGACTGATTGGATTGGTATCGATCCAAGCCTATCAGCGGAGTCACCTAGTGCAG” was 57100 fluorescence intensity (a.u.).

With “CTTAATTAACACTCGTAAGATTGACAAATAGTTGAATATCCGGAGTCACCTAGTGCAG”, the binding signal was 60300 fluorescence intensity (a.u.).

For the sequence “TGTCCACTGAAATTGATTGGAGATCGATGTGATGGTCAAGCGGAGTCACCTAGTGCAG”, the binding signal was 40200 fluorescence intensity (a.u.).

As to “TCAGACAAATTAAGTTTTAGCTTAGCTTATCACTTAACGGCGGAGTCACCTAGTGCAG”, the binding signal was 7680 fluorescence intensity (a.u.).

On to “CAATACATAACAGACAAATTATCAAAATAGATTAAAGTTTCGGAGTCACCTAGTGCAG”, for which the binding signal is 4710 fluorescence intensity (a.u.). The value for “TAGCTAATTTGCACCCACATGCATGTGCTTCGAGTAGTTACGGAGTCACCTAGTGCAG” was 7070 fluorescence intensity (a.u.); that for “TGTTGCTGTTGATTAGCTCTCACCTAATTTGTTGTGTATGCGGAGTCACCTAGTGCAG” was 18100 fluorescence intensity (a.u.). For “GCATAACTAATTGTTGTTGCACATATTTTCTTTATAAAGCCGGAGTCACCTAGTGCAG”, the binding signal was 15500 fluorescence intensity (a.u.). The same measure for “GCTAATTAAGTCCATTGCACATAGATCGATATGTGTACACCGGAGTCACCTAGTGCAG”: 27700 fluorescence intensity (a.u.). The same measure for “CTCGTTAGATTTTGATCAATGATTAGTCCAAATTATACATCGGAGTCACCTAGTGCAG”: 15200 fluorescence intensity (a.u.). The same measure for “CTCCACTAATTACTCCACCCAACCATTGGATTCAATGGGCCGGAGTCACCTAGTGCAG”: 21700 fluorescence intensity (a.u.); for “GATTAATTAGATTTAATAAATTCATCTCGCAGTTTACAGGCGGAGTCACCTAGTGCAG”: 62200 fluorescence intensity (a.u.). Regarding “CGTTTTGATGGATGGCTCAGATCGGTTCCGAATCGATCAACGGAGTCACCTAGTGCAG”, the binding signal is 5120 fluorescence intensity (a.u.). The same measure for “GCCTGATTAATTGATTAATTCTCCAGCTGCATCACATTGACGGAGTCACCTAGTGCAG”: 63700 fluorescence intensity (a.u.); for “CATTATTGATTGATTGATTCGCAGATTCGCCGCTGCCACCCGGAGTCACCTAGTGCAG”: 57200 fluorescence intensity (a.u.). The same measure for “AATGTTTTAATCACATTGATTAGCAACTAATTAATCTTAGCGGAGTCACCTAGTGCAG”: 47100 fluorescence intensity (a.u.). The same measure for “AAATCAATCTGATGGGCCGAATTGGAGGCCCATATCCGTGCGGAGTCACCTAGTGCAG”: 8660 fluorescence intensity (a.u.); for “ATAATTGAGTAGATAATCCTTGCAATAATCCGCTCAATAACGGAGTCACCTAGTGCAG”: 8180 fluorescence intensity (a.u.); for “ATTTTAAATTTATTATATGATGATTAATTTGGGAATGAGGCGGAGTCACCTAGTGCAG”: 28400 fluorescence intensity (a.u.).

For “TAATTGATTAATTAATAATACTCCAGCTGCAGCAACGGCACGGAGTCACCTAGTGCAG”, the binding signal is 47300 fluorescence intensity (a.u.). The same measure for “AGTCATCAAAATTACGCATGTAATTAGTATATATAATTATCGGAGTCACCTAGTGCAG”: 9910 fluorescence intensity (a.u.); for “TGATTAAAATTGACATTAAAATTATAGTTTTGTGATGACTCGGAGTCACCTAGTGCAG”: 19100 fluorescence intensity (a.u.). For “TATCTACTAATTTAACTTATAAATGGGTTTATGGGTTGACCGGAGTCACCTAGTGCAG”, the binding signal is 11200 fluorescence intensity (a.u.). For the sequence “GTTTCTAATTAACTAAATTAATTAATTAGCATGATTGGTCCGGAGTCACCTAGTGCAG”, the binding signal was 64700 fluorescence intensity (a.u.).

For “TCTGACCTGAAAGTCTCAATCAGACAGCTTTCGAAAAGGACGGAGTCACCTAGTGCAG”, the binding signal is 4260 fluorescence intensity (a.u.). The same measure for “GAGATCACATTAACTAATTGATTAACTAATTACTTCATCCCGGAGTCACCTAGTGCAG”: 29600 fluorescence intensity (a.u.); for “TGATAATTTTAAATTAAATAAGTAAATTTCAGAAAACTATCGGAGTCACCTAGTGCAG”: 29700 fluorescence intensity (a.u.). For the sequence “TTATATTTAGATTGAAGCCAAAATAACCTAAGTTCACTATCGGAGTCACCTAGTGCAG”, the binding signal is 8620 fluorescence intensity (a.u.).

Regarding “TTTTACTATAACGTTTGATCATTTGTGTTATTTAAATTTTCGGAGTCACCTAGTGCAG”, the binding signal was 4170 fluorescence intensity (a.u.). As for “TGATTTGGCTGATTAGATGCAATTTAGTCCTGCCACTGTGCGGAGTCACCTAGTGCAG”, the binding signal is 16900 fluorescence intensity (a.u.). The same measure for “AATCAATCAATTAGTTAGAGATCAAGTTATTAGTGTCCAACGGAGTCACCTAGTGCAG”: 31100 fluorescence intensity (a.u.). The value for “CAAATAAACAGGGTTCAGTCAAACTCAAGTGAATGAATTGCGGAGTCACCTAGTGCAG” was 11500 fluorescence intensity (a.u.); that for “ATGAGCCTAACCATTTCTAGTGTTACTTACTCCATTTCAGCGGAGTCACCTAGTGCAG” was 64200 fluorescence intensity (a.u.); that for “GTGCAATTTAACTCCATAAATTACTTTCAGAAATGTGCAGCGGAGTCACCTAGTGCAG” was 11300 fluorescence intensity (a.u.). The same measure for “GTCATCAATGATTCAGTGTTAACTACTCCATTTCTAGAAACGGAGTCACCTAGTGCAG”: 3880 fluorescence intensity (a.u.); for “ATAATGGGAAATGGAGGGTGGGATTGGGATTAGAAAATGACGGAGTCACCTAGTGCAG”: 3290 fluorescence intensity (a.u.).

Turning to “AATATTAGTATTAATTGATAAAAGTTCGTCACGCGAGTTACGGAGTCACCTAGTGCAG”, the binding signal is 18200 fluorescence intensity (a.u.). The value for “TAAATTGAATGGTTTTGTAAGTTGAGGGACGTCATATATCCGGAGTCACCTAGTGCAG” was 21500 fluorescence intensity (a.u.); that for “GAGTAATTTTCTACTGGTTTTAATAGTTGAAATAGCTGTTCGGAGTCACCTAGTGCAG” was 3780 fluorescence intensity (a.u.); that for “ATTTTGAAGTTCCTGTAAGTTGGACATATCTACTGGTTCCCGGAGTCACCTAGTGCAG” was 65500 fluorescence intensity (a.u.). The value for “TATCTCTAATTTAGTTAATTTAACTTGTTGATCGATCGCTCGGAGTCACCTAGTGCAG” was 21700 fluorescence intensity (a.u.). The value for “CAATAAATTTGAATAGCAATTGGTATATGTCATATCTGGTCGGAGTCACCTAGTGCAG” was 14900 fluorescence intensity (a.u.); that for “AGTTTATGATAATTTAAATTTATATAGTATGTAGAATGGTCGGAGTCACCTAGTGCAG” was 14400 fluorescence intensity (a.u.); that for “TTGATTTGATTGGGTTGGTTCCAAATTATATTCTGTGATTCGGAGTCACCTAGTGCAG” was 57600 fluorescence intensity (a.u.). For the sequence “ACTTGTAGTAATTTAATTTGAAATTCTGTTCTTGCCTCTGCGGAGTCACCTAGTGCAG”, the binding signal is 6760 fluorescence intensity (a.u.). “TCGGTCTGCAAACAAATTGATTGATTTGTTTTCCTTTTGCCGGAGTCACCTAGTGCAG”: the binding signal was 47100 fluorescence intensity (a.u.). The same measure for “TTTGATTTAATTTGTTCTGCAAACAGTCCGGAAAATGCCTCGGAGTCACCTAGTGCAG”: 53500 fluorescence intensity (a.u.). For “TTATACAAATTATACCTGTTAATTATTGTGATTGTTTGGTCGGAGTCACCTAGTGCAG”, the binding signal is 36800 fluorescence intensity (a.u.). The value for “CAAAACTGTCATTTTGTATGATTTCTCTCTCATCAATTGGCGGAGTCACCTAGTGCAG” was 17500 fluorescence intensity (a.u.). The value for “AGCAAATTTAAATTTGATAGTATAGAATTGGTTCTGAGGTCGGAGTCACCTAGTGCAG” was 52400 fluorescence intensity (a.u.).

For “CCAAATTTGATTGGCATCTCAAAACTGTCGTATAATTGGGCGGAGTCACCTAGTGCAG”, the binding signal was 65500 fluorescence intensity (a.u.). The value for “CGTTTCTGATTTGATTCTTCCAAATTTTGGGTTCCTGATTCGGAGTCACCTAGTGCAG” was 24800 fluorescence intensity (a.u.); that for “ATTTTCTCAATTTATCTCACTCATATAAACTCCAAATTGGCGGAGTCACCTAGTGCAG” was 6170 fluorescence intensity (a.u.).
